Assay outcomes from PubChem.
SW480 rereplic = A quantitative high throughput screen for small molecules that induce DNA re-replication in SW480 colon adenocarcinoma cells; 340,000 tested, 1.8% active; Potency, µM (doses to about 46.1 µM), hits mostly activators; SW480 DNA re-replication, Hoechst DNA content imaging, 48 h; further: nearly all actives have a fitted effect of over 55% in size
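Per well, 250 cells were exposed to pinned compound for 48 hr. Nuclear DNA was visualised with Hoechst (40 min, 37 C) and total object intensity recorded by fluorescence scanning.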
MCF10A rerep = A quantitative high throughput screen for small molecules that induce DNA re-replication in MCF 10a normal breast cells; 350,000 tested, 2.9% active; MCF 10A DNA re-replication, Hoechst nuclear intensity, 48 h; AID 624296, 2012; Potency, µM (titrated, usually from 46.1 µM), most hits filed as activators; further: nearly all actives have a fitted effect of over 50% in size
KB-V1 cytotox = qHTS assay for MDR1-selective chemotherapeutics: Primary screen using the drug-selected MDR subline cells KB-V1; Potency, µM (doses to about 46.1 µM), actives largely listed as cytotoxic; 400,000 tested, 3.4% active; KB-V1 MDR cells viability, CellTiter-Glo, 72 h; further: nearly all actives have a fitted effect of over 60% in size
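Luminescent ATP read-out (CellTiter-Glo, 10 min) measures survival of drug-selected KB-V1 MDR cells after 72 h, 37 degrees C compound exposure. Medium: phenol-red-free DMEM, 10% FBS. Values from fitted concentration-response curves.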
RORg inh = qHTS for inhibitors of ROR gamma transcriptional activity; Nuclear receptor ROR-gamma (Mus musculus), P51450; Drosophila S2 Gal4-RORgamma UAS-luciferase reporter, 20 h; Potency, µM (titrated, usually from 53.6 µM), usual class: inhibitors; 310,000 tested, 5.4% active; AID 2551, 2010; further: nearly all actives have a fitted effect of over 60% in size
Target sequence (P51450 whole entry, looked up, the tested form may be a part): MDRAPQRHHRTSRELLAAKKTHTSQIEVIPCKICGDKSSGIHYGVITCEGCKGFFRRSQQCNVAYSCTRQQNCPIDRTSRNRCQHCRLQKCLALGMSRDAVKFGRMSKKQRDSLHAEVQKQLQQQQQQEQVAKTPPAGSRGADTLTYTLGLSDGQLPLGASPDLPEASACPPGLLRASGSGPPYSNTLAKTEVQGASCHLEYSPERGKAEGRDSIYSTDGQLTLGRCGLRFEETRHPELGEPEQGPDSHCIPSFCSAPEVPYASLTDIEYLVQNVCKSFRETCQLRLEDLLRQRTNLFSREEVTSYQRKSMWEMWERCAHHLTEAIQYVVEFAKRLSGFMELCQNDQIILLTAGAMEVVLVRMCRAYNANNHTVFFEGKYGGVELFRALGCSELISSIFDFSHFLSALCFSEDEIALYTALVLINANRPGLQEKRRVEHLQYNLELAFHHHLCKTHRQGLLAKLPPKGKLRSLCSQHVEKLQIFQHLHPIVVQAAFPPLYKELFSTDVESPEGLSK
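In this cell-based reporter format, copper sulfate (700 uM final) drives Gal4–ROR gamma fusion expression from a metallothionein promoter in Drosophila Schneider cells; compounds preincubated 1 hr, reporter read after 20 hr at ambient temperature.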
KB-3-1 tox = qHTS assay for MDR1-selective chemotherapeutics: Primary screen using the parental adenocarcinoma cell KB-3-1; 400,000 tested, 1.4% active; KB-3-1 viability, CellTiter-Glo ATP luminescence, 72 h; Potency, µM (series often up to 46.1 µM), most hits filed as cytotoxic; further: nearly all actives have a fitted effect of over 60% in size
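Viability of parental KB-3-1 cells, measured by CellTiter-Glo luminescence, followed a 72 h incubation at 37 °C with pinned compounds in phenol-red-free DMEM containing 10% FBS.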
VP16 counter = VP16 counterscreen qHTS for inhibitors of ROR gamma transcriptional activity; Potency, µM (top dose mostly 53.6 µM), most hits filed as inhibitors; 310,000 tested, 3.5% active; Drosophila S2 Gal4-VP16 UAS-luciferase, luminescence, 20 h; AID 2546, 2010;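 further: Gal4-VP16 expression switched on by copper sulfate through the metallothionein promoter; nearly all actives have a fitted effect of over 50% in size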
Large screens that a line does not name were inactive. Most compounds without a hit are left out; they make up all but 10% or so of the library. The call rests on the fitted dose curve; in most records, active means well fitted curve in the direction sought with a large enough effect; inconclusive means small, poorly fitted or top-dose-only effect, or another doubt; inactive means no such curve, though single readings can be large; an effect the other way counts as inactive or inconclusive.

CCCCCCN1CCN(C2CN(Cc3ccc([N+](=O)[O-])cc3)S(=O)(=O)C2)CC1 (stereo unspecified)	KB-V1 cytotox inconclusive (no result: SW480 rereplic, MCF10A rerep, RORg inh, VP16 counter)
CNC(=S)N(CCc1c(C)[nH]c2ccc(Cl)cc12)Cc1cc(OC)c(OC)c(OC)c1	SW480 rereplic 26µM, MCF10A rerep inconclusive, KB-V1 cytotox inconclusive, KB-3-1 tox inconclusive
c1ccc(-n2nnc3c(N4CCOCC4)ncnc32)cc1	MCF10A rerep inconclusive, KB-V1 cytotox 16.4µM, RORg inh 8.91µM, KB-3-1 tox inconclusive, VP16 counter inconclusive
NC1(C(=O)O)CSSC1	SW480 rereplic inconclusive, MCF10A rerep 10µM, KB-V1 cytotox 6.5µM, KB-3-1 tox inconclusive (no result: RORg inh, VP16 counter)
COc1ccc(-n2c(=O)c(-c3cccs3)nc3cnc(Oc4ccccc4)nc32)cc1	none (no result: SW480 rereplic, MCF10A rerep, KB-V1 cytotox, KB-3-1 tox)
CCC(CCNC(=O)c1ccccc1)(CCNC(=O)c1ccccc1)[N+](=O)[O-]	KB-V1 cytotox 21µM (no result: RORg inh, VP16 counter)
COc1ccccc1/C=C/C=N/n1c(COc2ccccc2)n[nH]c1=S	RORg inh 3.5µM
CC1=Nc2ccccc2/C1=C/c1ccc(N(C)C)cc1	none (no result: SW480 rereplic, MCF10A rerep, RORg inh, VP16 counter)
CCc1cc2c(=O)c(-c3ccc4c(c3)OCCO4)c(C)oc2cc1OS(C)(=O)=O	SW480 rereplic inconclusive, MCF10A rerep inconclusive, KB-V1 cytotox inconclusive, KB-3-1 tox inconclusive, VP16 counter 20µM
Nc1nc(CN2CCN(c3ccccc3)CC2)nc(N2CCCc3ccccc32)n1	MCF10A rerep inconclusive, KB-V1 cytotox inconclusive
N#C/C(=C\c1cn(Cc2ccccc2F)c2ccccc12)C(=O)NCc1ccco1	MCF10A rerep 18µM
O=C(NNC(=O)c1cc(-c2cccnc2)nc2ccccc12)Nc1ccc(Cl)cc1	MCF10A rerep inconclusive, KB-3-1 tox inconclusive
C=CCn1c(=O)c(C(=O)Nc2ccccc2C)c(O)c2ccccc21	MCF10A rerep 18µM, KB-V1 cytotox inconclusive, KB-3-1 tox inconclusive
CCCCOc1ccc(C(=O)NCCc2csc3nc(-c4ccccc4F)nn23)cc1	none (no result: SW480 rereplic, MCF10A rerep, RORg inh, VP16 counter)
COc1ccc(/C=N/NC(=O)c2cccnc2)cc1COc1ccc([N+](=O)[O-])cc1	SW480 rereplic inconclusive, MCF10A rerep inconclusive, KB-V1 cytotox inconclusive, KB-3-1 tox inconclusive
CC(=O)c1ccc(NC(=S)NC2CCCC(C)C2C)cc1 (stereo unspecified)	RORg inh 5.01µM, VP16 counter inconclusive
Cc1cccc(NC(=O)CCSc2nnc(Cc3ccccc3)o2)c1	KB-V1 cytotox 15µM
CCOC(=O)c1c(C)[nH]c(C)c1C(=O)CSc1nc2ccccc2c(=O)n1-c1ccc(Cl)cc1	SW480 rereplic inconclusive, MCF10A rerep inconclusive, KB-V1 cytotox 10µM, RORg inh inconclusive, KB-3-1 tox inconclusive
Cc1cc(C)cc(NC(=O)CN(C)S(=O)(=O)c2ccc3[nH]c4c(c3c2)CCCC4)c1	none (no result: SW480 rereplic, MCF10A rerep, RORg inh, VP16 counter)
Cc1ccc(C2=CC(c3c(F)cccc3Cl)n3ncnc3N2)cc1C (stereo unspecified)	none (no result: SW480 rereplic, MCF10A rerep, RORg inh, VP16 counter)
CC(=O)Nc1nc(-c2ccccc2)nc(C)c1C(C)=O	none
O=C1CC(c2ccsc2)c2ccc3ccccc3c2N1 (stereo unspecified)	MCF10A rerep inconclusive, KB-3-1 tox inconclusive
COc1cc(C2C(C#N)=C(N)Oc3c2ccc2ccccc32)ccc1OCC(=O)Nc1ccc(C)cc1 (stereo unspecified)	MCF10A rerep inconclusive, KB-V1 cytotox inconclusive, KB-3-1 tox inconclusive
CC(C)c1cc(C(=O)Nc2sc3c(c2C#N)CCC3)no1	SW480 rereplic inconclusive, MCF10A rerep 15µM, KB-V1 cytotox inconclusive, KB-3-1 tox inconclusive
O=C(N/N=C/c1cccnc1)c1ccco1	KB-V1 cytotox inconclusive, VP16 counter inconclusive
C=CCN1C(=O)C(Cc2ccccc2)S/C1=N/N=C/c1cccs1 (stereo unspecified)	MCF10A rerep inconclusive
COc1cc(C(=O)Cc2nc3ccccc3n2C)cc(OC)c1OC	RORg inh 6.3µM, VP16 counter 13µM
Cc1ccc(OCC(=O)N/N=C/c2cn(Cc3ccccc3)c3ccccc23)cc1	MCF10A rerep inconclusive, RORg inh 5.01µM, VP16 counter 7.08µM
Cc1ccc(C)c(N=Nc2nc3ccccc3n2C)c1	SW480 rereplic inconclusive, MCF10A rerep inconclusive, KB-V1 cytotox 14.6µM, RORg inh 3.16µM, VP16 counter 8.91µM
